PfHsp40 rescue – rescue of PfHsp40-mediated yeast toxicity; 0.68% of 340,000 active; S. cerevisiae expressing PfHsp40, growth rescue, ATP luminescence; AID 504582; growth rescue, % at 12.5 µM; in the data active = growth rescue above about 28%, passing the limit was not always enough;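 note: yeast W303a lacking pdr1 and pdr3 grown in galactose medium; growth measured after three days at 30 °C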
RecA splice inh – blocks M. tuberculosis RecA intein splicing; P9WHJ3; cell-free RecA intein splicing, fluorescence; inhibition, % (no concentration beside the values); 0.75% of 290,000 active; AID 2221; in the data active = inhibition above about 30%;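 note: 0% = vehicle wells and 100% = reference inhibitor control wells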
Target sequence (P9WHJ3 whole entry, looked up, canonical isoform): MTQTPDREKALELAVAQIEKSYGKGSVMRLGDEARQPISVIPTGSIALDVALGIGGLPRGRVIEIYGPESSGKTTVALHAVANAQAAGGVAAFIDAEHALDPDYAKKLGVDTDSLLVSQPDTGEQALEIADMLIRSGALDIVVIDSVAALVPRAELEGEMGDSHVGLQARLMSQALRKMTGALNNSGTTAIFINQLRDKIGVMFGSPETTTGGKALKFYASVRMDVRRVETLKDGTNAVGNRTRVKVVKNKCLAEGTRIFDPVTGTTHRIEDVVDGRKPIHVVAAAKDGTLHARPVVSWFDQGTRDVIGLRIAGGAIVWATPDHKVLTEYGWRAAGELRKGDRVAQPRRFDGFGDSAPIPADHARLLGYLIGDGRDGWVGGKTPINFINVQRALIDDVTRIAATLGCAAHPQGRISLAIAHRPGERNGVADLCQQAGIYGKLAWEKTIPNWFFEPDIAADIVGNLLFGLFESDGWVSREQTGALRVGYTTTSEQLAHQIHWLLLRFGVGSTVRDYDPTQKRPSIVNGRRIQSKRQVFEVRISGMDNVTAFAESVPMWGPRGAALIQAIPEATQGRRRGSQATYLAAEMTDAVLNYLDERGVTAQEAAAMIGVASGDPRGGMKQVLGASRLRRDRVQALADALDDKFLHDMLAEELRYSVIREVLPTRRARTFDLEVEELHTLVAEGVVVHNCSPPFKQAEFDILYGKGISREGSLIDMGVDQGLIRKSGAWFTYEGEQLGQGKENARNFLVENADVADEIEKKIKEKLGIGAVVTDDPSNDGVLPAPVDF
PrP UTR inh – suppresses PrP 5' UTR mRNA reporter expression; AID 488862; cell-based PrP 5' UTR mRNA reporter, plate reader; inhibition, % (concentration not given with the values); 0.35% of 340,000 active; in the data active = inhibition above about 52%; note: 0 = median of the neutral control wells
PriA SSB inh – blocks PriA binding to SSB C-terminal tail; AlphaScreen SSBct-PriA binding, biotinylated peptide; inhibition, % at 33 µM; 0.6% of 430,000 active; in the data active = inhibition mostly above about 37%, no sharp cut-off; inactive = mostly below about 20%;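 note: plate controls were negative control peptide for no effect and reference peptide for full effect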
PrPC surface inh – cell surface PrPC inhibition, primary TR-FRET screen. 0.43% of 370,000 active. TR-FRET read-out. P04156. inhibition, % at 13.8 µM. AID 720596; in the data active = inhibition above about 24%; note: 0% = median of the test wells and 100% = reference compound wells
BJeLR lethal – BJeLR cell viability loss; BJeLR (HRASV12) viability, CellTiter-Glo ATP luminescence, 48 h; 0.17% of 300,000 active; AID 1554; inhibition, % (test concentration not listed); in the data active = inhibition above about 50%
GFP chromo cs – counter-screen: blocks GFP chromophore formation; cell-free GFP chromophore formation, fluorescence; 83% of 2,100 active; shares compounds with RecA splice inh; EC50, µM; AID 434968; call rule not given here
Numbers without * were called inactive. Sampled rows, rich in hits. Any-hit rate of the full collection: about 1.9%.

`COc1ccccc1NC(=O)COC(=O)c1c[nH]c(=O)[nH]c1=O` gave PfHsp40 rescue -1, RecA splice inh 0, PrP UTR inh -15, PriA SSB inh -6, PrPC surface inh 0 and BJeLR lethal 3.
For CC(C)c1nnc(NC(=O)c2nc(S(=O)(=O)Cc3ccccc3)ncc2Cl)s1 the results were PfHsp40 rescue -1, RecA splice inh 79*, PrP UTR inh -18, PriA SSB inh -7, PrPC surface inh -5, BJeLR lethal 5 and GFP chromo cs >38.
COc1ccc(CCNC(=O)C(=O)Nc2cc(C)on2)cc1OC was read as PriA SSB inh -5.
For CCCN1CCCc2cc(CCNS(=O)(=O)c3cc(C)c(OC)c(C)c3)ccc21 the results were PriA SSB inh 63.
COc1ccc(-c2csc(/C(C#N)=N\Nc3ccc(Cl)cc3)n2)cc1OC was read as PriA SSB inh 0.
For O=[N+]([O-])c1cc([N+](=O)[O-])c2c(=Nc3ccccc3)n(-c3ccccc3)n(O)c2c1 the results were PfHsp40 rescue -1, RecA splice inh 74*, PrP UTR inh -15, PriA SSB inh 63*, PrPC surface inh -19, BJeLR lethal 3 and GFP chromo cs 4.1*.
`C/C(CC(=O)Nc1ccccn1)=N\NC(=O)c1cccc(C)c1` gave PfHsp40 rescue -1, RecA splice inh 41*, PrP UTR inh -18, PrPC surface inh -5, BJeLR lethal -4 and GFP chromo cs 37*.
`O=C(CCl)N1N=C(c2ccco2)CC1c1cccs1` (stereo unspecified) gave PfHsp40 rescue -1, RecA splice inh 67*, PrP UTR inh -26, PriA SSB inh 8, BJeLR lethal 19 and GFP chromo cs 25*.
Cc1cc(Cl)ccc1OCC(=O)O was read as PfHsp40 rescue 0, RecA splice inh -1, PrP UTR inh -13, PriA SSB inh -5, PrPC surface inh 8 and BJeLR lethal -23.
Screening COc1ccc(C=NNC(=O)c2ccc(Cn3cc([N+](=O)[O-])cn3)o2)cc1O returned PriA SSB inh -2.
`O=C(CSc1ncnc2c1nnn2-c1ccc(F)cc1)NCC1CCCO1` (stereo unspecified) gave PfHsp40 rescue 0, RecA splice inh 38*, PrP UTR inh -21, PriA SSB inh -14, PrPC surface inh 3, BJeLR lethal 8 and GFP chromo cs 8.9*.
`COc1ccc(/C=N/NC(=O)c2nn(-c3ccc(Cl)cc3)c(=O)c3c(N)scc23)cc1` gave PfHsp40 rescue 1, RecA splice inh 40*, PrP UTR inh -8, PrPC surface inh -20, BJeLR lethal 0 and GFP chromo cs 17*.
Cn1nc(C2CCN(C(=O)CCC(=O)c3ccccc3)CC2)n(C2CC2)c1=O was read as PriA SSB inh -2.
For O=C(CCN1C(=O)S/C(=C/c2ccccc2)C1=O)Nc1ccc(C(=O)O)c(O)c1 the results were PfHsp40 rescue -1, RecA splice inh 5, PrP UTR inh -12, PriA SSB inh -6, PrPC surface inh -29 and BJeLR lethal 0.
`Cc1ccc(SCc2cc(=O)n(C)[nH]2)cc1` gave PfHsp40 rescue 1, RecA splice inh 95*, PrP UTR inh -10, PriA SSB inh -5, PrPC surface inh 6, BJeLR lethal -7 and GFP chromo cs 19*.
Screening COc1cc(OC)cc(C(=O)Oc2c(CN3CCOCC3)cc(Cl)c3cccnc23)c1 returned PfHsp40 rescue -1, PrP UTR inh -10, PriA SSB inh 10, PrPC surface inh 5 and BJeLR lethal 2.
Screening CC(=O)Nc1ccc(NC(=O)c2nc(S(=O)(=O)Cc3cccc(C)c3)ncc2Cl)cc1 returned PfHsp40 rescue 1, RecA splice inh 31*, PrP UTR inh 8, PriA SSB inh -15, PrPC surface inh 71*, BJeLR lethal 25 and GFP chromo cs 20*.
CCCc1[nH]nc2c1C(c1ccc(OC)cc1OC)C(C#N)=C(N)O2 (stereo unspecified) was read as PfHsp40 rescue 0, RecA splice inh 79*, PrP UTR inh -11, PriA SSB inh -2, PrPC surface inh -5, BJeLR lethal -7 and GFP chromo cs 17*.
For CCOc1ccc(CN2CCN(CC3=Cc4cccc(OC)c4OC3)CC2CCO)cc1 (stereo unspecified) the results were PfHsp40 rescue -1, RecA splice inh 42*, PrP UTR inh -7, PriA SSB inh 14, PrPC surface inh -1, BJeLR lethal -1 and GFP chromo cs >38.
